# Article PMC8384837, “Expanding the binding specificity for RNA recognition by a PUF domain”
# Tests used:
# Assay in all cases: yeast three-hybrid, YBZ-1, SC-Leu-His + 0.5 mM 3-AT, 4 days
# Conditions in all cases: tags: N-Gal4 AD-HA kept; label: inside an RPR1-promoter hybrid RNA with tandem MS2 sites; ssRNA
# [1] = target: PUM1 PUF domain R3-LWE (Homo sapiens, UniProt Q14671 828-1176, C935L;R936W;Q939E)
# In short: (§1)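 Pumilio-1 PUF domain libraries, randomized (NNK) at the three base-contacting residues of each repeat, were co-expressed with matching RNA elements from a centromeric plasmid in strain YBZ-1 (LexA–MS2 coat fusion, HIS3 reporter). Transformants were plated on SC-Leu (input) and SC-Leu-His + 0.5 mM 3-AT (selection) for four days, and repeat regions were PCR-amplified and Illumina-sequenced. The interaction score is the log2 change in variant frequency from input to selection, with pseudocount 1 where absent.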
# [2] = target: PUM1 PUF domain R3-RER (Homo sapiens, UniProt Q14671 828-1176, C935R;R936E;Q939R)
# In short: as §1
# [3] = target: PUM1 PUF domain R5-RQI (Homo sapiens, UniProt Q14671 828-1176, C1007R;R1008Q;Q1011I)
# In short: as §1
# [4] = target: PUM1 PUF domain R5-KAE (Homo sapiens, UniProt Q14671 828-1176, C1007K;R1008A;Q1011E)
# In short: as §1
# [5] = target: PUM1 PUF domain R4-PFK (Homo sapiens, UniProt Q14671 828-1176, N971P;H972F;Q975K)
# In short: as §1
# [6] = target: PUM1 PUF domain R4-APR (Homo sapiens, UniProt Q14671 828-1176, N971A;H972P;Q975R)
# In short: as §1
# [7] = target: PUM1 PUF domain R5-MPR (Homo sapiens, UniProt Q14671 828-1176, C1007M;R1008P;Q1011R)
# In short: as §1
# [8] = target: PUM1 PUF domain R8-RWD (Homo sapiens, UniProt Q14671 828-1176, N1122R;Y1123W;Q1126D)
# In short: as §1
# [9] = target: PUM1 PUF domain R4-PHK (Homo sapiens, UniProt Q14671 828-1176, N971P;Q975K)
# In short: as §1
# [10] = target: PUM1 PUF domain R1-KDS (Homo sapiens, UniProt Q14671 828-1176, S863K;R864D;Q867S)
# In short: as §1
# PUM1 PUF domain R4-PFK, sequence (Q14671 828-1176 N971P/H972F/Q975K): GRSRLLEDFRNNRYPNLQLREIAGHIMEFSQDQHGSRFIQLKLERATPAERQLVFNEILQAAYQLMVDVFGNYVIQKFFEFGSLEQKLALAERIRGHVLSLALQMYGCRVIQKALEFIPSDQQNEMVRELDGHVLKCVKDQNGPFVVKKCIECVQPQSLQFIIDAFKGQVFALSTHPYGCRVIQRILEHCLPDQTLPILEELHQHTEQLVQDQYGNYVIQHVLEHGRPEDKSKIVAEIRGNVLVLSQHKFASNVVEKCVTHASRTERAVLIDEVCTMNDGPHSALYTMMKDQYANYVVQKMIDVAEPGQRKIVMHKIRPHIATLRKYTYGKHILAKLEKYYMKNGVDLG
# PUM1 PUF domain R3-LWE, sequence (Q14671 828-1176 C935L/R936W/Q939E): as the sequence (Q14671 828-1176 N971P/H972F/Q975K) above, with C108L, R109W, Q112E, P144N, F145H, K148Q counted along it
# PUM1 PUF domain R4-APR, sequence (Q14671 828-1176 N971A/H972P/Q975R): as the sequence (Q14671 828-1176 N971P/H972F/Q975K) above, with P144A, F145P, K148R counted along it
# PUM1 PUF domain R1-KDS, sequence (Q14671 828-1176 S863K/R864D/Q867S): as the sequence (Q14671 828-1176 N971P/H972F/Q975K) above, with S36K, R37D, Q40S, P144N, F145H, K148Q counted along it
# PUM1 PUF domain R5-RQI, sequence (Q14671 828-1176 C1007R/R1008Q/Q1011I): as the sequence (Q14671 828-1176 N971P/H972F/Q975K) above, with P144N, F145H, K148Q, C180R, R181Q, Q184I counted along it
# PUM1 PUF domain R5-MPR, sequence (Q14671 828-1176 C1007M/R1008P/Q1011R): as the sequence (Q14671 828-1176 N971P/H972F/Q975K) above, with P144N, F145H, K148Q, C180M, R181P, Q184R counted along it
# PUM1 PUF domain R8-RWD, sequence (Q14671 828-1176 N1122R/Y1123W/Q1126D): as the sequence (Q14671 828-1176 N971P/H972F/Q975K) above, with P144N, F145H, K148Q, N295R, Y296W, Q299D counted along it
# PUM1 PUF domain R5-KAE, sequence (Q14671 828-1176 C1007K/R1008A/Q1011E): as the sequence (Q14671 828-1176 N971P/H972F/Q975K) above, with P144N, F145H, K148Q, C180K, R181A, Q184E counted along it
# PUM1 PUF domain R4-PHK, sequence (Q14671 828-1176 N971P/Q975K): as the sequence (Q14671 828-1176 N971P/H972F/Q975K) above, with F145H counted along it
# PUM1 PUF domain R3-RER, sequence (Q14671 828-1176 C935R/R936E/Q939R): as the sequence (Q14671 828-1176 N971P/H972F/Q975K) above, with C108R, R109E, Q112R, P144N, F145H, K148Q counted along it
sequence,measurement,setting,value
GGCUAGAACUAGUGGAUCCCCCGGCGCCCGGCGGCUCGAGCCCGGGUAAGUGUAAUUAGUCUGCAUGCCGCCGGGCGCCAUGCCUGCAGGUCGACUCUAGAAAACAUG,binding signal,[1],1.78 log2 enrichment (interaction score)
same,binding signal,[2],4.06 log2 enrichment (interaction score)
GGCUAGAACUAGUGGAUCCCCCGGCGCCCGGCGGCUCGAGCCCGGGUAAGUGUUAAUAGUCUGCAUGCCGCCGGGCGCCAUGCCUGCAGGUCGACUCUAGAAAACAUG,binding signal,[3],4.62 log2 enrichment (interaction score)
same,binding signal,[4],2.99 log2 enrichment (interaction score)
GGCUAGAACUAGUGGAUCCCCCGGCGCCCGGCGGCUCGAGCCCGGGUAAGUGUAUAUAGUCUGCAUGCCGCCGGGCGCCAUGCCUGCAGGUCGACUCUAGAAAACAUG,binding signal,[5],6.46 log2 enrichment (interaction score)
same,binding signal,[6],2.82 log2 enrichment (interaction score)
GGCUAGAACUAGUGGAUCCCCCGGCGCCCGGCGGCUCGAGCCCGGGUAAGUGUAAGUAGUCUGCAUGCCGCCGGGCGCCAUGCCUGCAGGUCGACUCUAGAAAACAUG,binding signal,[1],5.48 log2 enrichment (interaction score)
GGCUAGAACUAGUGGAUCCCCCGGCGCCCGGCGGCUCGAGCCCGGGUAAGUGUAAAUAGUCUGCAUGCCGCCGGGCGCCAUGCCUGCAGGUCGACUCUAGAAAACAUG,binding signal,[5],4.17 log2 enrichment (interaction score)
same,binding signal,[1],3.37 log2 enrichment (interaction score)
same,binding signal,[7],1.45 log2 enrichment (interaction score)
same,binding signal,[8],2.26 log2 enrichment (interaction score)
GGCUAGAACUAGUGGAUCCCCCGGCGCCCGGCGGCUCGAGCCCGGGUAAGCGUAAAUAGUCUGCAUGCCGCCGGGCGCCAUGCCUGCAGGUCGACUCUAGAAAACAUG,binding signal,[8],2.45 log2 enrichment (interaction score)
GGCUAGAACUAGUGGAUCCCCCGGCGCCCGGCGGCUCGAGCCCGGGUAAGUGUACAUAGUCUGCAUGCCGCCGGGCGCCAUGCCUGCAGGUCGACUCUAGAAAACAUG,binding signal,[5],4.33 log2 enrichment (interaction score)
same,binding signal,[9],3.9 log2 enrichment (interaction score)
same,binding signal,[6],2.91 log2 enrichment (interaction score)
GGCUAGAACUAGUGGAUCCCCCGGCGCCCGGCGGCUCGAGCCCGGGUAAGUGUAAAUGGUCUGCAUGCCGCCGGGCGCCAUGCCUGCAGGUCGACUCUAGAAAACAUG,binding signal,[10],2.77 log2 enrichment (interaction score)
GGCUAGAACUAGUGGAUCCCCCGGCGCCCGGCGGCUCGAGCCCGGGUAAGUGUCAAUAGUCUGCAUGCCGCCGGGCGCCAUGCCUGCAGGUCGACUCUAGAAAACAUG,binding signal,[3],2.06 log2 enrichment (interaction score)
same,binding signal,[4],3.8 log2 enrichment (interaction score)
same,binding signal,[7],2.13 log2 enrichment (interaction score)
GGCUAGAACUAGUGGAUCCCCCGGCGCCCGGCGGCUCGAGCCCGGGUAAGUGUAAAUCGUCUGCAUGCCGCCGGGCGCCAUGCCUGCAGGUCGACUCUAGAAAACAUG,binding signal,[10],2.96 log2 enrichment (interaction score)
